In PubChem BioAssay AID651863 (Broad Institute, 2012):
Potency and affinity values are given separately. A number with no mark means an inactive call. Activity calls are given as the source filed them.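 Rule for the calls: active = compounds whose fitted half-maximal cell-killing dose is at most twice the top tested dose; inconclusive = flat curve with 30 to 70 percent signal loss, or poor fit; inactive = the rest.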

Experiment: kidney cell line viability loss – HEK293T, luminescence plate reader, powder samples, set 4, cytotoxicity control, dose response (AID 651863)
Conditions: CellTiter-Glo ATP luminescence, 48 h; series mostly up to 26 µM; activity change, negative = cytotoxicity: at the top concentration

| Structure (SMILES) | activity change, negative = cytotoxicity [%] | outcome |
| --- | --- | --- |
| Cc1cc(C)c(S(=O)(=O)Nc2nc(N(C)C)nc3ccccc23)c(C)c1 | -0.85 | – |
| O=C(O)C1CCCCC1C(=O)Nc1ccccc1CN1C(=O)c2ccccc2C1=O (centres undefined) | -0.574 | – |
| Cc1ccccc1S(=O)(=O)Nc1cc(C(C(=O)OC(C)C)C(=O)C(F)(F)F)c(O)c2ccccc12 (centres undefined) | -9.77 | – |
| COC(=O)CNc1nc(NS(=O)(=O)c2c(C)cc(C)cc2C)c2ccccc2n1 | 6.41 | – |
| COC(=O)[C@@H]1CCCC[C@@H]1C(=O)N1CCc2ccccc2[C@@H]1CN1C(=O)c2ccccc2C1=O | 12.2 | – |
| CCOC(=O)C(C(=O)OCC)c1nc(NS(=O)(=O)c2c(C)cc(C)cc2C)c2ccccc2n1 | 13.7 | – |
| Cc1ccc(S(=O)(=O)Nc2cc(C(C(=O)OC(C)C)C(=O)C(F)(F)F)c(O)c3ccccc23)c(C)c1 (centres undefined) | 5.36 | – |
| O=C(O)C1CCCCC1C(=O)N1CCc2ccccc2[C@H]1C(=O)NCCc1ccccc1 (some centres undefined) | 0.206 | – |
| C[C@@H](NC(=O)C1CCCC[C@H]1C(=O)O)c1ccccc1 (mixture of isomers) | -3.21 | – |
| O=C(O)[C@H]1CCCC[C@H]1C(=O)N1CCC2=C(CCCC2)C1CN1C(=O)c2ccccc2C1=O (some centres undefined) | – | inactive |
| O=C(O)[C@@H]1CCCN1C(=O)N1CCc2ccccc2[C@H]1CN1C(=O)c2ccccc2C1=O | 10.4 | – |
| O=C(O)C1CCCCC1C(=O)N1CCc2ccccc2C1CN1C(=O)Cc2ccccc2C1=O (centres undefined) | -9.79 | – |
| O=C(NCCO)c1ccccc1C(=O)NC[C@@H]1c2ccccc2CCN1C(=O)C1CCCCC1C(=O)O (some centres undefined) | -7.16 | – |
| COC(=O)C1CCCCC1C(=O)N1CCc2ccccc2C1CN1C(=O)c2ccccc2C1=O (centres undefined) | 22.2 | – |
